Where “and” joins values, the source holds several entries; their conditions need not be identical. Identical values can stand only once. Records with an inconclusive call do not appear. Some structures have more than one record in an assay (separate samples or runs), and their calls can disagree. Calls of active or inactive are those of the source. Calls follow the shape of the dose curve; as a rule, active = well fitted cell-killing curve with a large enough effect in the repeat runs; inconclusive = weak or mixed curves, or effect the other way; inactive = flat fitted curve, though single readings scatter.
assay: qHTS RealTime-Glo MT Cell Viability Assay in HEK293 cells - 40 hour (AID 1224874); conditions: RealTime-Glo luminescence; max response: stronger effect = lower value; also: nearly all actives have a fitted effect of over 50% in size
Description: U.S. Tox21 Program National Center for Advancing Translational Sciences [NCATS] NIH Chemical Genomics Center [NCGC] U.S. Environmental Protection Agency [EPA] National Institutes of Environmental Health Sciences [NIEHS] National Toxicology Program [NTP] U.S. Food and Drug Administration [FDA] Tox21 Assay Overview: Measure of cell viability is critical in the cell-base assay. Analysis of cell viability is necessary for the characterization of cell responses to cytotoxic drugs and environmental stress. A RealTime-Glo MT Cell Viability Assay to monitor cell viability in real time of continues cell culture during 40 hours of compound treatment was used to screen Tox21 10K library compounds in Hek293 cells. The RealTime-Glo MT Cell Viability Assay is a nonlytic, homogeneous, bioluminescent method to measure cell viability in real time using a simple, plate-based method. The assay involves adding NanoLuc luciferase and a cell-permeant prosubstrate to cells in culture. Viable cells reduce the proprietary prosubstrate to generate a substrate for NanoLuc luciferase. This substrate diffuses from cells into the surrounding culture medium, where it is rapidly used by the NanoLuc Enzyme to produce a luminescent signal. The signal correlates with the number of viable cells, making the assay well suited for cytotoxicity studies.
Tox21 Assay Protocol Summary: The mixture of Hek293 cell suspension and reagents were dispensed at 600cells/6 ul/well in 1536-well tissue culture treated black solid bottom plates using a Multidrop dispenser. After the assay plates were incubated at a 37 C/5% CO2 incubator for 5 hours, 23 nL of compounds dissolved in DMSO, positive and negative controls was transferred to the assay plate by a pintool work station. The plates were incubated at 37 C for 40 hours. The luminescence intensity were measured at 0h, 8h, 16h, 24h, 32h and 40h time points using ViewLux plate reader during compound treatment.
% is scaled to controls: 0 for no effect and ±100 for the full control effect; potency is read from the fitted curve at half-maximal effect.

Question: For `O=C(O)/C=C\C(=O)O`, which max response is on record?
Answer: 3.82% (inactive) and 7.29% (inactive) and 0.357% (inactive)

Question: For `OCCc1ccccc1`, which max response is on record?
Answer: 6.34% (inactive) and 10.1% (inactive) and 6.75% (inactive)

Question: With `Oc1ccc(/C=C/c2cc(O)cc(O)c2)cc1` as the molecule, how does the Potency read?
Answer: 15.6 µM (active)

Question: For `CCCCC(CC)COC(=O)/C=C/c1ccc(OC)cc1` (stereo unspecified), which max response is on record?
Answer: -5.76% (inactive) and 7.72% (inactive) and 2.19% (inactive)

Question: With `CCCNC(=O)NS(=O)(=O)c1ccc(Cl)cc1` as the molecule, how does the max response read?
Answer: 1.38% (inactive) and -0.751% (inactive) and 0.902% (inactive)

Question: With `CC(O)CO` (stereo unspecified) as the molecule, how does the max response read?
Answer: -4.92% (inactive) and 4.28% (inactive) and 2.26% (inactive)

Question: Which max response does the source give for `CCC1(c2ccccc2)C(=O)NCNC1=O` here?
Answer: -6.46% (inactive) and 0.966% (inactive) and 0.298% (inactive)

Question: With `O=C(O)C(=O)O` as the molecule, how does the max response read?
Answer: -1.98% (inactive) and 1.92% (inactive) and 0.465% (inactive)

Question: Which max response does the source give for `NC(=O)c1ccccc1O` here?
Answer: 0.307% (inactive) and -0.424% (inactive) and 11.5% (inactive)

Question: For `O=C(O)CCCCC(=O)O`, which max response is on record?
Answer: 4.36% (inactive) and 16.9% (inactive) and 2.15% (inactive)

Question: Which max response does the source give for `CC(O)CN(CCN(CC(C)O)CC(C)O)CC(C)O` (stereo unspecified) here?
Answer: 2.34% (inactive) and 10.6% (inactive) and -2.16% (inactive)

Question: For `CC(=O)Nc1nnc(S(N)(=O)=O)s1`, which max response is on record?
Answer: 3.91% (inactive) and 1.75% (inactive) and 9.79% (inactive)

Question: Which max response does the source give for `NC(N)=O` here?
Answer: 7.94% (inactive) and 4.18% (inactive) and 0.0917% (inactive)

Question: For `O=c1cc[nH]c(=S)[nH]1`, which max response is on record?
Answer: 6.11% (inactive) and 3.88% (inactive) and 9.23% (inactive)

Question: For `C[C@]12C=CC(=O)C=C1CC[C@@H]1[C@@H]2[C@@H](O)C[C@@]2(C)[C@H]1CC[C@]2(O)C(=O)CO`, which max response is on record?
Answer: -4.22% (inactive) and -3.97% (inactive) and 0.449% (inactive)

Question: Which max response does the source give for `O=C(C1CCCCC1)N1CC(=O)N2CCc3ccccc3C2C1` (stereo unspecified) here?
Answer: -18.7% (inactive)

Question: Which max response does the source give for `Cc1ccc(C)c(OCCCC(C)(C)C(=O)O)c1` here?
Answer: 7.5% (inactive) and 19.4% (inactive) and 5.2% (inactive)

Question: Which max response does the source give for `CC(=O)NS(=O)(=O)c1ccc(N)cc1` here?
Answer: 9.67% (inactive) and 1.24% (inactive) and 4.39% (inactive)

Question: For `N=C(N)c1ccc(OCCCCCOc2ccc(C(=N)N)cc2)cc1`, which Potency is on record?
Answer: 9.73 µM (active) and 16.6 µM (active) and 21.3 µM (active)

Question: With `Cn1cc[nH]c1=S` as the molecule, how does the max response read?
Answer: -1.38% (inactive) and 17.2% (inactive) and 3.37% (inactive)

Question: For `C/C=C/c1ccc(OC)cc1`, which max response is on record?
Answer: -0.468% (inactive) [middle of 4 runs]

Question: For `O=C(O)c1cccc([N+](=O)[O-])c1`, which max response is on record?
Answer: -2.27% (inactive) and 9.34% (inactive) and 3.61% (inactive)

Question: Which max response does the source give for `O=C(c1ccccc1)C(O)c1ccccc1` (stereo unspecified) here?
Answer: 5.88% (inactive) and 18.1% (inactive) and 4.15% (inactive)

Question: With `CCCCC1C(=O)N(c2ccccc2)N(c2ccccc2)C1=O` as the molecule, how does the max response read?
Answer: -7.32% (inactive) and -1.19% (inactive) and 8.39% (inactive)

Question: With `O=C1NC(=O)c2ccccc21` as the molecule, how does the max response read?
Answer: 3.82% (inactive) and -4.14% (inactive) and 5.86% (inactive)

Question: With `Nc1ccc(O)c(C(=O)O)c1` as the molecule, how does the max response read?
Answer: 1.04% (inactive) and -2.7% (inactive) and 0.776% (inactive)

Question: For `O=C(O)c1[nH]n(-c2ccc(S(=O)(=O)O)cc2)c(=O)c1N=Nc1ccc(S(=O)(=O)O)cc1`, which max response is on record?
Answer: -3.28% (inactive) and -13% (inactive) and 0.864% (inactive)

Question: Which max response does the source give for `CCCC(O)C(CC)CO` (stereo unspecified) here?
Answer: 0.318% (inactive) and 1.14% (inactive) and 0.567% (inactive)

Question: Which max response does the source give for `CC(C)[C@@H]1CC[C@@H](C)C[C@H]1O` here?
Answer: 3.82% (inactive) [middle of 5 runs]

Question: With `O=c1ccc2ccccc2o1` as the molecule, how does the max response read?
Answer: -0.397% (inactive) and 6.44% (inactive) and 2.9% (inactive)

Question: With `Cc1cn([C@H]2C[C@H](N=[N+]=[N-])[C@@H](CO)O2)c(=O)[nH]c1=O` as the molecule, how does the max response read?
Answer: -0.145% (inactive) and 3.87% (inactive) and 7.29% (inactive)

Question: Which max response does the source give for `COc1ccc2[nH]cc(CCNC(C)=O)c2c1` here?
Answer: -2.36% (inactive) and -20% (inactive) and 4.03% (inactive)

Question: For `NS(=O)(=O)c1cc(C(=O)O)c(NCc2ccco2)cc1Cl`, which max response is on record?
Answer: -14.3% (inactive) and -0.726% (inactive) and 2.65% (inactive)

Question: With `NC(=O)NC1NC(=O)NC1=O` (stereo unspecified) as the molecule, how does the max response read?
Answer: 4.83% (inactive) and -16.4% (inactive) and 0.282% (inactive)

Question: For `O=S(=O)(O)NC1CCCCC1`, which max response is on record?
Answer: 10.8% (inactive) and 12.2% (inactive) and -1.58% (inactive)

Question: Which max response does the source give for `O=C(O)c1cccnc1` here?
Answer: -0.0653% (inactive) [middle of 4 runs]

Question: Which max response does the source give for `Cc1ccc(O)cc1` here?
Answer: 8.24% (inactive) [middle of 4 runs]

Question: With `c1ccc2[nH]ccc2c1` as the molecule, how does the Potency read?
Answer: 2.15 µM (active)

Question: And the max response?
Answer: 8.38% (inactive) and -1.27% (inactive)

Question: Which Potency does the source give for `COc1c2occc2cc2ccc(=O)oc12` here?
Answer: 21.9 µM (active)

Question: And the max response?
Answer: -18.6% (inactive)
